PubChem BioAssay (NCI)
This is part of a sample that, as a whole, favours compounds with a hit. Of some 83,000 tested, about 20% had one in any assay.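 In brief: 96-well plates, 48 h treatment, single concentration, percent growth endpoint.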 Values without a mark were called inactive. The source made the active and inactive calls. The calls were made as follows: active = growth percent below 10; inactive = the rest.

tested on: HL-60(TB) leukemia; experiment: NCI-60 one-dose screen, 48 h (100 = growth as untreated, 0 = no growth, -100 = all killed); conditions: 10 µM unless noted

Compared with `Nc1cc(F)ccc1NC(=O)c1ccc(NC(=O)C/C=C/c2cccnc2)cc1`, `O=C(CSc1nnc(-c2cccs2)n1-c1ccccc1)Nc1ccc(F)cc1` is higher in growth: 13.4% for the first, 69.5% for the second.

Compared with `Cc1ccc(C2=NN(C)C(=O)C3(CCCC3)C2)cc1`, `C#CCOc1ccc(/C=N\Nc2nc(-c3ccc(C)cc3)cs2)cc1OC` is lower in growth: 77.8% for the first, 69.5% for the second.

Compared with `C#Cc1nc(C2=C(C)C(=N\O)/C(=N/O)C2)cs1`, `CC(O)c1cccc(/C(N)=N/C(N)=N/c2nc3ccccc3s2)c1` (stereo not given) is higher in growth: 81.7% for the first, 84.5% for the second.

First: CC1(C)CC[C@]2(C(=O)O)CC[C@]3(C)C(=CC[C@@H]4[C@@]5(C)CC[C@H](NOCCCN)C(C)(C)[C@@H]5CC[C@]43C)[C@@H]2C1
Second: C=C1C(=O)O[C@@H]2C[C@@H](C)[C@H](OC)CC(=O)[C@](C)(OC(C)=O)C[C@H](OC(=O)/C(C)=C\C)[C@@H]12
The growth of the first is lower: 20.2% for the first, 69.3% for the second.

First: CC(=O)C1=C(C)NC(NN)=NC1c1cccc(Cl)c1 (stereo not given)
Second: COc1cc(C2N=C(NNc3ccccc3)NC(C)=C2C(C)=O)ccc1O (stereo not given)
The growth of the first is higher: 115% for the first, 92.3% for the second.

Going from `COC(=O)c1[nH]nc2c1C1(C(=O)c3cccc4cccc1c34)C(C#N)=C(N)O2` (stereo not given) to `N#Cc1c(-c2ccc(F)cc2)nc2c(C#N)c(Nc3ccccc3)nn2c1N`, the growth rises from 82.5% to 104%.

First: CC(=C(c1ccc(OCCCN(C)C)cc1)c1ccc(OCCCN(C)C)cc1)c1ccc(Cl)cc1
Second: COc1ccc(S(=O)(=O)NCCCNc2nccc(-c3[nH]c(-c4ccccc4)nc3-c3ccc(Cl)c(O)c3)n2)cc1
The growth of the first is higher: 75.5% for the first, 43.2% for the second.

Going from `COc1ccc(C(=O)n2cc(C=O)c3ccccc32)cc1` to `C(=C(\C1=NCCN1)n1cnc2ccccc21)/c1cccc2ccccc12`, the growth falls from 93.7% to 71.6%.

Going from `COc1ccccc1N1CCN(C2=CC(=O)C(C)=C(C)C2=O)CC1` to `CC1=C(C)C(=O)C(Nc2cccc(C(=O)OC(C)(C)C)c2)=CC1=O`, the growth falls from 113% to 71%.

First: O=C(CCN1C(=O)/C(=C/c2ccccc2F)SC1=S)N1CCOCC1
Second: CCN1C(=S)N(CC)C2C1NN=C1SC(c3ccccc3)=CC(=O)N12 (stereo not given)
The growth of the first is lower: 82.7% for the first, 86.9% for the second.

Compared with `Cn1cc(-c2cc3ncnc(Nc4ccc(CC(=O)Nc5nc(C(C)(C)C)cs5)cc4)c3s2)cn1`, `N#Cc1cnc2ccc(-c3cnc4n[nH]nc4c3)cc2c1N1CCc2cc(F)c(Cl)cc21` is lower in growth: 29.2% for the first, 20.2% for the second.

Going from `CCN1C(=S)N(c2ccccc2)C2NC(=O)N(/N=C/C=C/c3ccccc3OC)C21` (stereo not given) to `COC(=O)[C@@H](Cc1c[nH]c2ccccc12)NC(=O)CCCCOc1cc(O)c2c(=O)cc(-c3ccccc3)oc2c1`, the growth rises from 64.2% to 84.1%.

First: O=c1c2c(O)cccc2oc2c3c(cc(O)c12)O[C@H]1OC=C[C@@H]31
Second: O=C(Nc1ccc(Cl)c(C(F)(F)F)c1)Nc1ccc2c(ccn2C(=O)c2cccc(F)c2)c1
The growth of the first is higher: 89.7% for the first, 24.7% for the second.

Going from `NCCNC(=O)c1cccc(COc2ccccc2NC(=O)c2cc(Cl)c(Cl)[nH]2)c1` to `COc1ccc(CCN2C(=O)CSC2=S)cc1OC`, the growth falls from 88.9% to 62.4%.

Work on `Cc1ccc(NC(=O)N[C@@H](Cc2cc(F)cc(F)c2)C(=O)NC2C(=O)N3C[C@H](O)C[C@H]3C(=O)N3CCCC[C@H]3C(=O)N[C@@H](CO)C(=O)N3C[C@H](C)C[C@H]3C(=O)O[C@H]2C)c(F)c1` (stereo not given in full) yielded a growth of 16.2%.

In the case of `CCCn1cnc2c(c1=N)C(c1ccc(F)cc1)c1sc3c(C)cccc3c1O2` (stereo not given), the growth is reported as -30.2% (active).
With `O=S(=O)(NCCCNc1nccc(-c2[nH]c(-c3ccccc3)nc2-c2ccc(Cl)c(O)c2)n1)c1cccc2ccccc12` the growth was 9.79% (active).
With `Cc1ccc2c(n1)C(=O)C(Cl)=C(Nc1cccc(C)c1C)C2=O` the growth was -23.2% (active).
For `C=C(C)[C@@H]1CC[C@]2(C)[C@H](CC=C3[C@@H]4CC(C)(C)CC[C@]4(C(=O)NCC#CCN4CCN(C)CC4)CC[C@]32C)[C@@]1(C)CCC#N`, the growth was -47.9% (active).
For `Cc1cc2nc(C(Cl)Cl)nc(-c3ccco3)n2n1`, the growth was -4.98% (active).
With `Cc1ccc2c(n1)C(=O)C(Cl)=C(Nc1ccc(C(C)C)cc1)C2=O` the growth was -0.278% (active).
`CCC(=C(c1ccc(OCCN(C)C)cc1)c1ccc(OCCN(C)C)cc1)c1ccc(Cl)cc1` was tested, and the growth was -59.5% (active).
`NC(N)=Nc1ccc(Oc2cccc(Nc3ccc(Br)c(C(F)(F)F)c3)c2)cn1` was tested, and the growth was -62.9% (active).
In the case of `O=S(=O)(Nc1ccc2c(c1)OCO2)c1ccc(-c2cnc(C3CC3)o2)cc1`, the growth is reported as 3.52% (active).
In the case of `NC(N)=Nc1ccc(Oc2cccc(Oc3ccc(Cl)c(C(F)(F)F)c3)c2)cn1`, the growth is reported as -69% (active).

Compound `CC(=O)NC(C)(C)C(=O)N1CCC[C@H]1C(=O)NC(C)(C)C(=O)N[C@@H](C)C(=O)NC(C)(C)C(=O)N[C@@H](C)C(=O)N[C@@H](CCC(N)=O)C(=O)NC(C)(C)C(=O)N[C@H](C(=O)NC(C)(C)C(=O)NCC(=O)N[C@@H](CC(C)C)C(=O)NC(C)(C)C(=O)N1CCC[C@H]1C(=O)N[C@H](C(=O)NC(C)(C)C(=O)NC(C)(C)C(=O)N[C@@H](CCC(N)=O)C(=O)N[C@@H](CCC(N)=O)C(=O)N[C@H](CO)Cc1ccccc1)C(C)C)C(C)C` has a growth of 95.6% [4.25 µM].
